# Reference: PMC7862700, “An all-to-all approach to the identification of sequence-specific readers for epigenetic DNA modifications on cytosine”
# Legend:
# Assay in all cases: DAPPL (digital affinity profiling via proximity ligation, sequencing); 10 mM Tris-HCl pH 7.5, 50 mM NaCl, 1 mM DTT, 4% glycerol, room temperature, 30 min; GST-TFs on glutathione beads, 16-mer random dsDNA library, 0.1% formaldehyde crosslink after washing; high values mean tight binding
# Conditions in all cases: protein: recombinant; tags: N-terminal GST; dsDNA, one strand shown
# ELF3 = target: T1, ELF3 (Homo sapiens, UniProt P78545 1-371)
# T1 sequence: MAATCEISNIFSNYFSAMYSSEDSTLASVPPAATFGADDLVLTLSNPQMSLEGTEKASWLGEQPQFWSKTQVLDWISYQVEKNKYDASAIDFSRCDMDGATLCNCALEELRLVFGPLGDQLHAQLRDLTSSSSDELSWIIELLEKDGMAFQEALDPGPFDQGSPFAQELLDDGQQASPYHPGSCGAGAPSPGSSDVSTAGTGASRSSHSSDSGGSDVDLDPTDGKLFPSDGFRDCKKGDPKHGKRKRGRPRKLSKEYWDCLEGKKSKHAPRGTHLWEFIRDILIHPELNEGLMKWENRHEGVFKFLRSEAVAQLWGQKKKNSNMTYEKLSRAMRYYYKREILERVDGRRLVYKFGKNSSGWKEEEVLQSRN
# Summary of the method: (§1)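 Binding signal is each hexamer's read frequency for a factor divided by its frequency in the tag-only sample. The factors were GST-fused human transcription factors from yeast, captured on glutathione beads, DNA-barcoded and pooled with that sample. Pools were incubated with 200 nmole of a random double-stranded 16-mer DNA library in Tris/NaCl/DTT/glycerol buffer at room temperature for 30 min, then washed, crosslinked with 0.1% formaldehyde, proximity-ligated with BsaI/T4 ligase (1 h, 37 °C), PCR-amplified and sequenced on an Illumina NextSeq500.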
# ETV1 = ETV1 (Homo sapiens, UniProt P50549 1-477)
# ETV1, sequence (P50549 whole entry): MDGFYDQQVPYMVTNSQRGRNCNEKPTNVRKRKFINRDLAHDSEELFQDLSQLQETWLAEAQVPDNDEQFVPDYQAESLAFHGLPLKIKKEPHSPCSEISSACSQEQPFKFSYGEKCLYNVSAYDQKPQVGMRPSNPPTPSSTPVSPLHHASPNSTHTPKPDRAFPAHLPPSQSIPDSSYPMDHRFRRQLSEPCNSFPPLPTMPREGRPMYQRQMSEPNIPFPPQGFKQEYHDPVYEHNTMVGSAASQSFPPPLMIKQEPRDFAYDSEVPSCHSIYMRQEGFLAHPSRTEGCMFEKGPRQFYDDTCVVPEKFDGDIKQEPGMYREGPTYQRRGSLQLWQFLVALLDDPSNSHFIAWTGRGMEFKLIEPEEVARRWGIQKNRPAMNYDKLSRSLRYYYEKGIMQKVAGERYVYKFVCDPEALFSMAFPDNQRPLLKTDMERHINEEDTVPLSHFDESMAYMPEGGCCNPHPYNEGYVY
# Summary of the method: as §1
# ERF = target: T2, ERF (Homo sapiens, UniProt P50548 1-548)
# T2 sequence: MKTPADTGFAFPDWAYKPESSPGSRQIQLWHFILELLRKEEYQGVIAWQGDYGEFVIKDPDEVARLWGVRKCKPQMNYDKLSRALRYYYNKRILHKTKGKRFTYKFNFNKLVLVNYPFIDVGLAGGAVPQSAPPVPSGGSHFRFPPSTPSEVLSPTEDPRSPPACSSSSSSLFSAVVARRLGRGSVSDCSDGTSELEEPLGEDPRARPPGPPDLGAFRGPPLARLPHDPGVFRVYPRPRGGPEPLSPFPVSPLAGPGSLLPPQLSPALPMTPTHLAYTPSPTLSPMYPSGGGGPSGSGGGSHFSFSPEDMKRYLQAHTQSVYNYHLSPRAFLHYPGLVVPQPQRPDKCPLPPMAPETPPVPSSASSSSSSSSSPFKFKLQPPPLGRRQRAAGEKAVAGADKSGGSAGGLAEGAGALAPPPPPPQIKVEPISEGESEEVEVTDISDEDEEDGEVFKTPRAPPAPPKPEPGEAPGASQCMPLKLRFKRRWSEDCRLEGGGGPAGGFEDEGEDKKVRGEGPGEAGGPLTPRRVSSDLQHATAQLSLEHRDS
# Summary of the method: as §1
# ETV3L = target: T3, ETV3L (Homo sapiens, UniProt Q6ZN32 1-361)
# T3 sequence: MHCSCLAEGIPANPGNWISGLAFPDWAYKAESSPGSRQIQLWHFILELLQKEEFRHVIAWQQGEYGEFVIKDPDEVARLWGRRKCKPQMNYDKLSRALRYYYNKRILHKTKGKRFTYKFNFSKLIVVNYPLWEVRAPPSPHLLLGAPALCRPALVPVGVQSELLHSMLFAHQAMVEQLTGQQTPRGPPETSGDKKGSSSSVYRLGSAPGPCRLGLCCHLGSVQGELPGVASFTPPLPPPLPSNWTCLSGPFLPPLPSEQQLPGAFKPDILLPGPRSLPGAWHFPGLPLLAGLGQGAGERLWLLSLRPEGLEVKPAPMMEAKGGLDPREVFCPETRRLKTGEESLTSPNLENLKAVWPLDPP
# Summary of the method: as §1
# ETS2 = target: T4, ETS2 (Homo sapiens, UniProt P15036 1-469)
# T4 sequence: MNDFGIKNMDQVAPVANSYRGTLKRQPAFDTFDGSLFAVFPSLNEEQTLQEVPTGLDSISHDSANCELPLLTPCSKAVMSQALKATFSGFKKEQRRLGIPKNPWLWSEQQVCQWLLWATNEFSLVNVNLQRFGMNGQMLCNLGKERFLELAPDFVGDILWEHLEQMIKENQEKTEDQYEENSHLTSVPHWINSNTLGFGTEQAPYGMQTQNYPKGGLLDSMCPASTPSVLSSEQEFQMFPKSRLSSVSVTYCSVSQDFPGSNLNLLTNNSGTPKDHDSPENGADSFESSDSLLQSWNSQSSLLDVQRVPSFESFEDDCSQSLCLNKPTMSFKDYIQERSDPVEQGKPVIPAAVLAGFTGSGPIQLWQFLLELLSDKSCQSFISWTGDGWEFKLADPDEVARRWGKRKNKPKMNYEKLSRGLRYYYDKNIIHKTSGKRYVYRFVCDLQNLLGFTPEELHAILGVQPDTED
# Summary of the method: as §1
# SPDEF = target: T5, SPDEF (Homo sapiens, UniProt O95238 1-335)
# T5 sequence: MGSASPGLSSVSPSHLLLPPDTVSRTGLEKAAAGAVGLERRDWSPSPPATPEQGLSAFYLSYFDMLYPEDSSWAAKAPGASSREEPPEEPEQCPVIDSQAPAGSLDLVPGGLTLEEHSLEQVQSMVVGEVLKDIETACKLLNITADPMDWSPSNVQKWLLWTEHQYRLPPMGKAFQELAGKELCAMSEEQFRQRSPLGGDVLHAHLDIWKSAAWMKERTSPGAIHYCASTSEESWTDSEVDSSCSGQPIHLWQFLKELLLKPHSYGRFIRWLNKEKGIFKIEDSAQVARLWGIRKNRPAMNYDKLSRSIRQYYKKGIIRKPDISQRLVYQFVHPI
# Summary of the method: as §1
# ETV7 = target: T6, ETV7 (Homo sapiens, UniProt Q9Y603 1-341)
# T6 sequence: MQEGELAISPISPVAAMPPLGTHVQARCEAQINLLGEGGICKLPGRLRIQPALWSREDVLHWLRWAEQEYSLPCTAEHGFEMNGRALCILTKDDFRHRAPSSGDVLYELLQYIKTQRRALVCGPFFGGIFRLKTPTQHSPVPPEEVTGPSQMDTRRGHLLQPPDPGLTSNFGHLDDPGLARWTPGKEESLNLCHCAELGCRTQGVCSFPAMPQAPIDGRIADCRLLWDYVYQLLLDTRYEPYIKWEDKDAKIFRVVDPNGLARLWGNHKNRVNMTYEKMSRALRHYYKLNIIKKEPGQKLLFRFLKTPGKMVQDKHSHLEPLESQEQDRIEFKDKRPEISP
# Summary of the method: as §1
# ETV3 = target: T7, ETV3 (Homo sapiens, UniProt P41162-2 1-143)
# T7 sequence: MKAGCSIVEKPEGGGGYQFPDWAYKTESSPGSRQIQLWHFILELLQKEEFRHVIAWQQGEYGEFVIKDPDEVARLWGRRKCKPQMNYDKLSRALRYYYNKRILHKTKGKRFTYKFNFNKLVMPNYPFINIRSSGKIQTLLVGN
# Summary of the method: as §1
# ETV6 = ETV6 (Homo sapiens, UniProt P41212 1-452)
# ETV6, sequence (P41212 whole entry): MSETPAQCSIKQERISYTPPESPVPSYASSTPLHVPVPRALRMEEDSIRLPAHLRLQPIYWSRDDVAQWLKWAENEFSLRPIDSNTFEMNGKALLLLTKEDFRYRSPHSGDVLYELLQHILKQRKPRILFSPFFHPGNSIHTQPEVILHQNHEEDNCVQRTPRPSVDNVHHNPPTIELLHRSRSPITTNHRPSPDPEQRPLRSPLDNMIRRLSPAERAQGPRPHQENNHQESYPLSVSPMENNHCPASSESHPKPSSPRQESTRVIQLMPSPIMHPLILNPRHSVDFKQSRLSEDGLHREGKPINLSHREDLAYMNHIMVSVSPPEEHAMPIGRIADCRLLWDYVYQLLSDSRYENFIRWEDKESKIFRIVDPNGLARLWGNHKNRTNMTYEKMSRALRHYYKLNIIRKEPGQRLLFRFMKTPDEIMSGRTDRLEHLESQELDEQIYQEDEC
# Summary of the method: as §1
sequence,measurement,setting,value
TGTAAG,binding signal,ELF3,"1.3 fold enrichment (6-mer frequency, TF over GST control)"
same,binding signal,ETV1,"1.06 fold enrichment (6-mer frequency, TF over GST control)"
same,binding signal,ERF,"1.11 fold enrichment (6-mer frequency, TF over GST control)"
same,binding signal,ETV3L,"1.03 fold enrichment (6-mer frequency, TF over GST control)"
same,binding signal,ETS2,"1.04 fold enrichment (6-mer frequency, TF over GST control)"
same,binding signal,SPDEF,"1.13 fold enrichment (6-mer frequency, TF over GST control)"
same,binding signal,ETV7,"1.04 fold enrichment (6-mer frequency, TF over GST control)"
same,binding signal,ETV3,"1.17 fold enrichment (6-mer frequency, TF over GST control)"
same,binding signal,ETV6,"1.14 fold enrichment (6-mer frequency, TF over GST control)"
